Inconclusive results are not listed. Values without a mark were called inactive. The source made the active and inactive calls. The call rests on the fitted dose curve; in most records, active means well fitted curve in the direction sought with a large enough effect; inconclusive means small, poorly fitted or top-dose-only effect, or another doubt; inactive means no such curve, though single readings can be large; an effect the other way counts as inactive or inconclusive.

This is an account of results in PubChem BioAssay (NCATS).

Experiment [1] can be described thus: qHTS of pediatric cancer cell lines to identify multiple opportunities for drug repurposing: Primary screen for BT-37 cells (AID 1347094). Further: potency means the concentration at half of the fitted maximal effect. Summed up:
(§1)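 Cells seeded at 500-1,000 cells/well in growth media, rested 5 hours at 37 degrees C, 5% CO2, then dosed; MIPE compounds at 11-point (from 0.78 nM) and NPC at 8-point (from 0.59 nM) final concentrations. Viability by CellTiter-Glo luminescence after 48 hours.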
In general terms: qHTS replaces the single test concentration by a dilution series.

A short description of experiment [2]: qHTS of pediatric cancer cell lines to identify multiple opportunities for drug repurposing: Primary screen for NB-EBc1 cells (AID 1347095). Further: potency means the concentration at half of the fitted maximal effect. In short, it runs like this:
as §1

Experiment [3] is described as follows: qHTS of pediatric cancer cell lines to identify multiple opportunities for drug repurposing: Primary screen for U-2 OS cells (AID 1347096). Further: nearly all actives have a fitted effect of over 50% in size. Further: potency means the concentration at half of the fitted maximal effect. Summed up:
(§2)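 Cells (500-1,000/well) rested 5 h, then received compounds for 48 h; metabolically active cells were measured by CellTiter-Glo luminescence. Final concentrations spanned up to 46 µM (MIPE, 11-point) or 0.59 nM-46 µM (NPC, 8-point) in primary screens, 11-point in follow-ups.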

Experiment [4] can be described thus: qHTS of pediatric cancer cell lines to identify multiple opportunities for drug repurposing: Primary screen for Saos-2 cells (AID 1347097). Further: nearly all actives have a fitted effect of over 40% in size. Further: potency means the concentration at half of the fitted maximal effect. In short, it runs like this: as §1
Experiment [5] is described as follows: qHTS of pediatric cancer cell lines to identify multiple opportunities for drug repurposing: Primary screen for NB1643 cells (AID 1347099). Further: nearly all actives have a fitted effect of over 50% in size. Further: potency means the concentration at half of the fitted maximal effect. Summed up: as §1
A short description of experiment [6]: qHTS of pediatric cancer cell lines to identify multiple opportunities for drug repurposing: Primary screen for LAN-5 cells (AID 1347100). Further: potency means the concentration at half of the fitted maximal effect. In short, it runs like this: as §2
Experiment [7] can be described thus: qHTS of pediatric cancer cell lines to identify multiple opportunities for drug repurposing: Primary screen for BT-12 cells (AID 1347101). Further: nearly all actives have a fitted effect of over 25% in size. Further: potency means the concentration at half of the fitted maximal effect. Summed up: as §2
Experiment [8] can be described thus: qHTS of pediatric cancer cell lines to identify multiple opportunities for drug repurposing: Primary screen for Rh18 cells (AID 1347102). Further: nearly all actives have a fitted effect of over 65% in size. Further: potency means the concentration at half of the fitted maximal effect. In short, it runs like this: as §2
Experiment [9] in a line: qHTS of pediatric cancer cell lines to identify multiple opportunities for drug repurposing: Primary screen for OHS-50 cells (AID 1347103). Further: nearly all actives have a fitted effect of over 40% in size. Further: potency means the concentration at half of the fitted maximal effect. In short, it runs like this: as §2
Experiment [10] is described as follows: qHTS of pediatric cancer cell lines to identify multiple opportunities for drug repurposing: Primary screen for RD cells (AID 1347104). Further: nearly all actives have a fitted effect of over 55% in size. Further: potency means the concentration at half of the fitted maximal effect. In short, it runs like this: as §1
A short description of experiment [11]: qHTS of pediatric cancer cell lines to identify multiple opportunities for drug repurposing: Primary screen for MG 63 (6-TG R) cells (AID 1347105). Further: nearly all actives have a fitted effect of over 50% in size. Further: potency means the concentration at half of the fitted maximal effect. In short, it runs like this: as §1
Experiment [12] can be described thus: qHTS of pediatric cancer cell lines to identify multiple opportunities for drug repurposing: Primary screen for control Hh wild type fibroblast cells (AID 1347106).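 Further: series mostly up to about 46 µM; a drop in luminescence marks cytotoxicity and a rise apparent proliferation; nearly all actives have a fitted effect of over 55% in size.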 In short, it runs like this: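 Cells (500-1,000/well) in growth media were settled 5 h at 37 degrees C, then given compounds for 48 h. Viability was read as CellTiter-Glo luminescence. Primary runs used MIPE at 11 points (0.78 nM-46 µM) and NPC at 8 points (0.59 nM-46 µM); follow-ups used 11 points.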

Experiment [13] in a line: qHTS of pediatric cancer cell lines to identify multiple opportunities for drug repurposing: Primary screen for Rh30 cells (AID 1347107). Further: series mostly up to about 46 µM; nearly all actives have a fitted effect of over 75% in size. Summed up: as §2
Experiment [14] can be described thus: qHTS of pediatric cancer cell lines to identify multiple opportunities for drug repurposing: Primary screen for Rh41 cells (AID 1347108). Further: nearly all actives have a fitted effect of over 70% in size. Further: potency means the concentration at half of the fitted maximal effect. Summed up: as §1
A short description of experiment [15]: qHTS of pediatric cancer cell lines to identify multiple opportunities for drug repurposing: Primary screen for SK-N-SH cells (AID 1347098). Further: nearly all actives have a fitted effect of over 65% in size. Further: potency means the concentration at half of the fitted maximal effect. Summed up:
as §2

The nature of experiment [16]: qHTS of pediatric cancer cell lines to identify multiple opportunities for drug repurposing: Confirmatory screen for A673 cells (AID 1347110).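 Further: cells exposed to compound for 48 h before the viability read; nearly all actives have a fitted effect of over 65% in size.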 Further: potency means the concentration at half of the fitted maximal effect. In short, it runs like this:
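A673 cells seeded at 500-1,000 cells/well, rested 5 h, then dosed; primary MIPE 11-point (0.78 nM to 46 µM), NPC (0.59 nM to 46 µM); confirmatory 11-point. CellTiter-Glo luminescence after 48 h.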

The nature of experiment [17]: qHTS of pediatric cancer cell lines to identify multiple opportunities for drug repurposing: Confirmatory screen for SK-N-MC cells (AID 1347111).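 Further: cells exposed to compound for 48 h before the readout; nearly all actives have a fitted effect of over 70% in size.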 Further: potency means the concentration at half of the fitted maximal effect. Summed up: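 Seed 500-1,000 cells/well; rest 5 h at 37 degrees C. Pin-transfer compounds, 11-point titration. Incubate 48 h. Add CellTiter-Glo, 15 min RT, read luminescence.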
Experiment [18] is described as follows: qHTS of pediatric cancer cell lines to identify multiple opportunities for drug repurposing: Confirmatory screen for BT-12 cells (AID 1347112). Further: nearly all actives have a fitted effect of over 55% in size. Further: potency means the concentration at half of the fitted maximal effect. Summed up:
as §2

A short description of experiment [19]: qHTS of pediatric cancer cell lines to identify multiple opportunities for drug repurposing: Confirmatory screen for LAN-5 cells (AID 1347113). Further: nearly all actives have a fitted effect of over 65% in size. Further: potency means the concentration at half of the fitted maximal effect. Summed up:
as §2

Experiment [20] can be described thus: qHTS of pediatric cancer cell lines to identify multiple opportunities for drug repurposing: Confirmatory screen for NB1643 cells (AID 1347109). Further: nearly all actives have a fitted effect of over 45% in size. Further: potency means the concentration at half of the fitted maximal effect. In short, it runs like this: as §2

For the compound `C=C(C)[C@@H]1CC[C@]2(C)CC[C@]3(C)[C@H](CC[C@@H]4[C@@]5(C)CC[C@H](O)C(C)(C)[C@H]5CC[C@]43C)[C@@H]12`, the Potency result in experiment [1], in experiment [2], in [3], in [4], in experiment [5] and in experiment [6] was “inactive” in each case. The Potency entry in experiment [7], in experiment [8], in [9], in experiment [10], in experiment [11] and in [12] was “inactive” in each case. The Potency entry in [13] and in experiment [14] was “inactive” each time.

In the case of `COc1cc(OC)c(NC(=O)Nc2cc(C)on2)cc1Cl`, the Potency result in experiment [1], in experiment [2], in [3], in [4], in [15] and in experiment [6] was “inactive” each time. Also, the Potency result in experiment [8], in experiment [10], in experiment [11], in [12] and in experiment [13] was “inactive” throughout.

`CC1=C(C(=O)Nc2cc3cn[nH]c3cc2F)C(c2ccc(Cl)cc2F)N=C(c2ccnc(Cl)c2)N1` (configuration not stated): the Potency in experiment [1] is 24.3 µM (active); in [2], 10.5 µM (active); in experiment [4] it was 5.9 µM (active); in experiment [15], 19.2 µM (active); in experiment [6], 9.35 µM (active). Besides, the Potency entry in [3], in [10] and in [12] was “inactive” throughout.

Regarding `O=c1ccn([C@@H]2O[C@H](CO)[C@H](O)[C@@H]2F)c(=O)[nH]1`, the Potency entry in experiment [1], in [2], in [3], in experiment [4], in experiment [5] and in experiment [7] was “inactive” in each case. For the same compound, the Potency result in [8] and in experiment [11] was “inactive” throughout.

Turning to `O=[N+]([O-])c1cn2c(n1)OC[C@@H](OCc1ccc(OC(F)(F)F)cc1)C2`, the Potency result in experiment [1], in [2], in experiment [3], in [4], in experiment [5] and in experiment [6] was “inactive” throughout. Also, the Potency result in experiment [10], in [11], in experiment [12] and in [13] was “inactive” each time.

For the compound `C[C@H](O)[C@@H]1C(=O)N2C(C(=O)O)=C(S[C@@H]3CN[C@H](CNS(N)(=O)=O)C3)[C@@H](C)[C@@H]12`, the Potency result in [1], in [2], in experiment [3], in experiment [4], in [5] and in experiment [6] was “inactive” in each case. The Potency result in [7], in experiment [8], in experiment [9], in [10], in experiment [11] and in [12] was “inactive” each time. Further, in [14], the Potency entry is “inactive”.

As to `O=c1[nH]c(=O)n([C@H]2C[C@@H](O)[C@@H](CO)O2)cc1C=CBr`, the Potency entry in experiment [1], in [2], in experiment [3], in experiment [4], in experiment [5] and in experiment [6] was “inactive” in each case. For the same compound, the Potency entry in [7], in experiment [8], in [9], in experiment [11], in [12] and in [13] was “inactive” in each case. For the same compound, the Potency result in experiment [14] is “inactive”.

As for `Oc1ccc(-c2ccc(-c3cc(Nc4cccc(CNC5CC5)c4)n[nH]3)cc2)c(O)c1`, the Potency in [1] is 5.44 µM (active); in experiment [2], 2.96 µM (active); in experiment [3], 5.9 µM (active); in experiment [4], 5.9 µM (active); in experiment [7], 7.69 µM (active); in [9], 1.09 µM (active). Moreover, the Potency in experiment [10] was 10.5 µM (active); in experiment [14], 14.8 µM (active); in experiment [16] it was 2.33 µM (active); in [17], 0.827 µM (active); in [18] it was 8.27 µM (active); in experiment [19], 2.33 µM (active). The Potency entry in [5] and in [12] was “inactive” in each case.

With `COc1cc(O)c2c(c1)C1OC1C[C@H](O)[C@H](O)C(=O)C=CC[C@H](C)OC2=O` (some centres not stated), the Potency in experiment [1] is 19.3 µM (active); in [2] it was 5.9 µM (active); in experiment [3] it was 18.7 µM (active); in [4], 10.5 µM (active); in experiment [5], 2.96 µM (active); in experiment [6] it was 5.26 µM (active). The Potency in experiment [8] is 16.6 µM (active); in [9], 19.3 µM (active); in experiment [10], 2.35 µM (active); in experiment [11] it was 18.7 µM (active); in [14] it was 11.8 µM (active); in experiment [20] it was 4.65 µM (active). Besides, the Potency is 11.7 µM (active) in [16], 9.27 µM (active) in experiment [17], 16.5 µM (active) in experiment [18] and 7.37 µM (active) in experiment [19].

As to `O=S(=O)(O)CCSSCCS(=O)(=O)O`, the Potency result in [1], in [2], in experiment [3], in experiment [4], in [6] and in [9] was “inactive” in each case. Moreover, the Potency entry in experiment [10], in experiment [11], in [12], in experiment [13], in experiment [14] and in experiment [20] was “inactive” throughout. Moreover, the Potency result in experiment [16], in [17], in experiment [18] and in experiment [19] was “inactive” in each case. Also, the Potency in experiment [5] is 23.5 µM (active).

For the compound `CCS(=O)(=O)Nc1ccc2[nH]c(O)c(C(=Nc3ccc(CN4CCCCC4)cc3)c3ccccc3)c2c1`, the Potency was 27.3 µM (active) in experiment [1]; 0.187 µM (active) in experiment [2]; 5.9 µM (active) in experiment [3]; 0.662 µM (active) in experiment [4]; 0.118 µM (active) in experiment [5]; 0.0372 µM (active) in experiment [6]. Moreover, the Potency in [7] was 21.7 µM (active); in experiment [8], 4.18 µM (active); in [10], 0.469 µM (active); in [11], 5.9 µM (active); in experiment [14] it was 0.743 µM (active); in experiment [20], 0.0657 µM (active). Besides, the Potency was 0.928 µM (active) in [16], 0.0737 µM (active) in experiment [17], 18.5 µM (active) in [18] and 0.185 µM (active) in experiment [19]. Besides, in experiment [12], the Potency entry was “inactive”.

Consider `Cc1noc(-c2ccc(CSCCC(=O)O)cc2)c1NC(=O)OC(C)c1ccccc1Cl` (configuration not stated), for which the Potency result in [1], in experiment [2], in experiment [3], in [4], in experiment [15] and in experiment [8] was “inactive” each time. For the same compound, the Potency result in experiment [9], in experiment [10], in experiment [12], in [13] and in experiment [14] was “inactive” throughout.
